The list is not random: actives were taken first. Their share in the collection is about 1.8%.
TCR activator = Activators of T cell receptors: qHTS campaign. primary human leukocytes, anti-CD3, IL-2 HTRF, 48 h. Potency, µM (series often up to 9.22 µM), without a hit: top-dose activation of IL-2 secretion, hits mostly activators. 330,000 tested, under 10 active. AID 504894, 2011; note: % of control where 0% means no effect
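Primary human leukocytes receive a-CD3 beads and test compound and are incubated 48 hr. Secreted IL-2 is then assayed by HTRF, measuring 665nm acceptor emission after 320nm excitation of the europium donor.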
GRP78 ERSR act = qHTS for Inducers of the Endoplasmic Reticulum Stress Response (ERSR) in Human Glioma: qHTS; U87-MG GRP78 promoter luciferase reporter, 16 h; Potency, µM, inactives show at the highest dose activation, usual class: activators; actives 0.02% (n = 420,000); AID 602332, 2012; note: potency is the fitted concentration of half-maximal effect; series mostly up to about 76 µM; % of control where 0% means no effect; nearly all actives have a fitted effect of over 35% in size
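Stably transfected U87-MG glioma cells carrying a GRP78-based luciferase sensor; 16 h compound incubation. Luminescence end-point read 10 min after Bright-Glo addition at room temperature.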
Mito fusion yeast = qHTS Assay for Small Molecule Inhibitors of Mitochondrial Division or Activators of Mitochondrial Fusion; S. cerevisiae fusion-defective mutant growth rescue, CellTiterGlo 48 h; Potency, µM (highest dose often 46.1 µM), for the others: top-dose growth rescue (activation), most hits filed as activators; AID 485298, 2010; actives 0.23% (n = 320,000); note: potency is the fitted concentration of half-maximal effect; % of control where 0% means no effect; nearly all actives have a fitted effect of over 45% in size
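Compounds are tested for their ability to restore growth of mitochondrial fusion-defective yeast strains at non-permissive 37C in YPEG medium over 48 hours. Viability is quantified by luciferase luminescence.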
ClpP mod = qHTS Assay for Activators of ClpP; ATP-dependent Clp protease proteolytic subunit (Bacillus subtilis (strain 168)), P80244; purified B. subtilis ClpP, FRET peptide cleavage, 20 min; Potency, µM (top dose mostly 57.5 µM), for inactives: at the top dose activity change, negative = active; actives 1.9% (n = 340,000); AID 651965, 2013; active = well fitted falling curve with a large enough effect; inconclusive = small, poorly fitted or top-dose-only effect; inactive = no such curve, though single readings can be large or run the other way; note: potency is the fitted concentration of half-maximal effect; the source files actives as falling curves though it sought activators and does not explain the sign; nearly all actives have a fitted effect of over 65% in size
Target sequence (P80244 whole entry, looked up): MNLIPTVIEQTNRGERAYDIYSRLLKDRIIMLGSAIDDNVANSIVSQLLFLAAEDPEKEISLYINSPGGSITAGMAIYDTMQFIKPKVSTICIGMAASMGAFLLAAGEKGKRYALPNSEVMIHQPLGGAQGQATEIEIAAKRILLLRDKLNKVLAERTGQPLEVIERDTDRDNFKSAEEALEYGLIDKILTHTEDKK
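Purified B. subtilis ClpP, 10 microg/mL final in Tris/HCl pH8 with KCl, BSA, glycerol and Tween-20, cleaved an Abz/nitrotyrosine-quenched decapeptide. Fluorescence (ex 320, em 430) was read at 0 and 20 min at room temperature. Delta was normalized to 5.8 microM ADEP and DMSO/no-enzyme controls.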
AT treatment = qHTS Assay for Identifying a Potential Treatment of Ataxia-Telangiectasia. F2112 A-T fibroblasts, KAP-1 phosphorylation AlphaLISA; neocarzinostatin DNA damage 30 min before lysis. Potency, µM (series often up to 57.5 µM), without a hit: at the highest dose activation, actives largely listed as activators. actives 0.19% (n = 320,000); note: potency is the fitted concentration of half-maximal effect; % of control where 0% means no effect; nearly all actives have a fitted effect of over 45% in size
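hTERT-immortalized A-T patient fibroblasts (F2112), 500 cells/well in OPTI-MEM, 1% FBS, got compounds for 60 min, then NCS for 30 min at 37C. Lysates were then assayed for phospho-KAP-1 by AlphaLISA (anti-pKAP1 donor, anti-KAP1 acceptor beads), 6 hr at 25C.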
MBNL1-CUG inh = qHTS Assay for Inhibitors of MBNL1-poly(CUG) RNA binding; AID 2675, 2010; TR-FRET MBNL1-His/biotin-(CUG)12 binding, 665/545 ratio; Potency, µM (series often up to 57.5 µM), inactives show at the top dose activity change, negative = inhibition, usual class: inhibitors; Muscleblind-like protein 1 (Homo sapiens), Q9NR56; actives 0.036% (n = 280,000); active = well fitted inhibition curve with a large enough effect in the signal ratio, with a control signal flat, not every such curve was filed as active; inconclusive = small, poorly fitted or top-dose-only effect, or effect the other way, or a change in a side signal; inactive = no such curve, though single readings can be large or run the other way; the % refers to the signal ratio; note: potency is the fitted concentration of half-maximal effect; % is set by controls: 0 for no effect and ±100 for the full control effect
Target sequence (Q9NR56 whole entry, looked up): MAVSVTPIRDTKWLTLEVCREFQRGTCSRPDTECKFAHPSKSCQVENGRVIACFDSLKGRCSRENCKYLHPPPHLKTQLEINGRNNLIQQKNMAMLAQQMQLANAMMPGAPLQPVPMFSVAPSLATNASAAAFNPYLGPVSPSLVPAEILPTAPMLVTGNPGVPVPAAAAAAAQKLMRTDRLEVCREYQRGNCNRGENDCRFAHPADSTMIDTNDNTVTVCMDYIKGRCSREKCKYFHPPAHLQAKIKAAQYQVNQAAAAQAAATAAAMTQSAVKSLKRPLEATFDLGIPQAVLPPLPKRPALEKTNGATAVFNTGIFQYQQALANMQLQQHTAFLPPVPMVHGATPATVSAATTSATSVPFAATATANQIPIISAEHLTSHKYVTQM
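Ratiometric TR-FRET (665 over 545 nm, excitation 340 nm) tracks disruption of MBNL1-His/biotin-(CUG)12 complex after 60 min at room temperature, with compounds at 92 nM to 58 uM final.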
Starred values were filed as active, the others as inactive; ? = inconclusive; nt = no result shown; ! = a repeat was not active; [ ] = another dose, or the depositor's remark. Unless noted, calls come from the whole dose curve; as a rule, active = well fitted curve in the direction sought with a large enough effect; inconclusive = small, poorly fitted or top-dose-only effect, or another doubt; inactive = no such curve, though single readings can be large; an effect the other way counts as inactive or inconclusive.

SMILES	TCR activator	GRP78 ERSR act	Mito fusion yeast	ClpP mod	AT treatment	MBNL1-CUG inh
COc1ccccc1C1CN(Cc2cccnc2)Cc2ccccc2O1 (stereo unspecified)	nt	6%	nt	nt	nt	nt
Clc1ccccc1-c1nnc2sc(-c3ccc4c(c3)OCO4)nn12	-6%	4%	5%	32µM*	-5%	34%
COc1cc(C(=O)OC(COCCC(C)C)CN2CCOCC2)cc(OC)c1OC (stereo unspecified)	nt	1%	nt	nt	nt	nt
COc1ccc(S(=O)(=O)N2CCOCC2)cc1NC(=O)Cc1ccsc1	-1%[46.1 µM]	-1%	nt	20µM*	12%	nt
CCCC[C@@H](C=O)NC(=O)[C@H](CC(C)C)NC(=O)OCc1ccccc1	nt	11%	nt	nt	nt	nt
CC(=O)N(c1ccc(Cl)cc1)c1nc(C)cc(C)c1C#N	2%	-5%	6%	nt	-2%	19%
CCN(CC)C(=O)CSc1nc2nc(C)cc(C)c2c(=O)[nH]1	0%	-3%	-1%	25µM*	9%	-28%
N#Cc1nc(-c2ccccc2F)oc1NCCN1CCOCC1	-18%	-4%	1%	4%	9%	-2%
Cc1nnc(C(C)C)n1C1C[C@H]2CC[C@@H](C1)N2CC[C@H](NC(=O)C1CCC(F)(F)CC1)c1ccccc1 (stereo partly specified)	nt	-3%	nt	nt	nt	nt
Cc1cc(C)cc(OCC(=O)Nc2cccc(-c3nc4ncccc4o3)c2)c1	7%	-1%	4%	-16%	9%	17%
COc1ccccc1C1CN(CC(=O)N[C@H]2CCCCNC2=O)Cc2ccccc2O1 (stereo partly specified)	nt	-3%	nt	nt	nt	nt
Cc1cc(C)c(C#N)c(N2CCCC(C(N)=O)C2)n1 (stereo unspecified)	-9%	-4%	-14%	3.5µM*	-5%	-2%
Cc1ccnc2ccccc12	nt	-1%	nt	-2%	nt	nt
O=C(N/N=C/c1ccc2c(c1)OCO2)c1cccc2ccccc12	-4%	1%	-4%	nt	2%	2%
CC(C)(C)n1nnnc1CN(Cc1ccco1)Cc1cc2cc3c(cc2[nH]c1=O)OCO3	-85%	3%	-3%	28µM*	-3%	15%
Cc1ccc(C(C(=O)NC(C)(C)C)N(Cc2ccco2)C(=O)Cn2nnc(-c3cccs3)n2)cc1 (stereo unspecified)	8%[46.1 µM]	-5%	4%	25µM*	nt	-22%
CCCCC(=O)N1C/C=C\C(c2ccc(OC)cc2)N(Cc2ccc(F)cc2)C(=O)C1Cc1ccccc1 (stereo unspecified)	nt	-2%	nt	nt	nt	nt
Cc1ccc(C=Nc2ccccc2C(N)=O)o1	0%[46.1 µM]	1%	8%	-13%	-3%	0%
COc1ccc2[nH]cc(CCNc3ncncc3-c3ccccc3C)c2c1	nt	-2%	nt	nt	nt	nt
COC(=O)c1c(NC(=O)c2cc3nc(-c4ccc(OC)cc4)cc(C(F)(F)F)n3n2)sc2c1CCCC2	nt	-2%	nt	28µM*	nt	nt
Cc1cc(C)n(-c2nc3ccccc3nc2Nc2ccc3[nH]c(=O)[nH]c3c2)n1	9%	-4%	-3%	1%	nt	-4%
Cc1cccc(-c2nnn3c2nc(NCCc2ccc(S(N)(=O)=O)cc2)c2ccccc23)c1	3%[46.1 µM]	3%	-4%	11µM*	5%	nt
Clc1ccc(-c2cn3cccnc3n2)cc1Cl	-2%	0%	8%	11µM*	1%	10%
CC1(C)CC(C(=O)N2CCOc3ccc(CN4CCC(Oc5cccnc5)CC4)cc3C2)CCO1 (stereo unspecified)	nt	-5%	nt	nt	nt	nt
CCN1CCc2c(sc(N)c2C#N)C1	10%	-6%	1%	28µM*	-5%	16%
SMILES	TCR activator	GRP78 ERSR act	Mito fusion yeast	ClpP mod	AT treatment	MBNL1-CUG inh
O=c1[nH]c(NCCCO)nc2c1C1(CCCC1)Cc1ccccc1-2	1%	-4%	-13%	14µM*	3%	2%
CCOC(=O)c1cc(-c2ccco2)nc2c1c(C)nn2CCC#N	5%	-5%	5%	?	0%	?
CC(C)(C)c1ccc(-c2n[nH]c(=S)n2-c2ccccc2)cc1	nt	-5%	-12%	8.9µM*	-3%	280%
O=C1Nc2ccccc2/C1=C/C(=O)c1cccs1	3%	-13%	-1%	32µM*	-14%	7%
CCN(CC)CCCNc1nc2cc(OC)c(OC)cc2c2nc(-c3ccccc3)nn12	-2%	-12%	-5%	32µM*	-7%	-8%
CCCCCn1c(=O)[nH]c2cc(C(=O)NCCCN3CCCCC3)ccc2c1=O	-1%[46.1 µM]	-5%	8%	28µM*	nt	-40%
Cc1cc(-c2ccc(C)c(S(=O)(=O)Nc3ccccn3)c2)on1	nt	-3%	nt	28µM*	nt	nt
CCCCCNC(=O)CCCCn1c(=O)[nH]c2cc(OCC)c(OCC)cc2c1=O	3%	-3%	3%	?	0%	9%
Cc1cc(CNC(=O)c2cnn(-c3nccc(-c4ccc5c(c4)OCO5)n3)c2C2CC2)on1	nt	-2%	nt	nt	nt	nt
C[N+]12CCCC[C@@H]1CCC(=C(c1cccs1)c1cccs1)C2 (stereo partly specified)	nt	-3%	nt	nt	nt	nt
CC1=CCC(C(C)(C)O)CC1 (stereo unspecified)	nt	-5%	nt	nt	nt	nt
C=CCn1c(=N)n(CC(=O)OCC)c2ccccc21	3%	-3%	3%	25µM*	-5%	-11%
O=C1CC(c2ccccc2)Cc2[nH]c(=O)c(C(=O)O)cc21 (stereo unspecified)	nt	-3%	nt	-2%	nt	nt
COc1ccc(-n2c(C)c([N+](=O)[O-])c3ccc(O)c(CN(C)C)c32)cc1	-8%	-5%	4%	22µM*	-11%	?
CCCCn1c(=O)[nH]c(=O)c2c1nc(-c1ccc(-c3ccccc3Br)o1)n2CCOC	13%	0%	-4%	32µM*	0%	8%
Nc1ccccc1Nc1cc(-c2ccccc2)nn1-c1cccc(Cl)c1	-3%[46.1 µM]	-3%	?	1%	-5%	-2%
COc1cc(C(=O)N(Cc2cc3cc(C)ccc3[nH]c2=O)CC2CCCO2)cc(OC)c1OC (stereo unspecified)	nt	-16%	2%	-4%	5%	8%
O=C(C[N+]1(CCO)CCOCC1)c1cccs1	nt	-3%	nt	0%	nt	nt
CCOC(=O)c1ccc(Nc2nc(N)c3cc(OC)c(OC)cc3n2)cc1	2%	-6%	2%	32µM*!	10%	-10%

Screening results as filed in PubChem.
